# Experimental data as given in PubChem BioAssay AID434958 (Southern Research Specialized Biocontainment Screening …, 2010).
# Hit rate of the full screen: of about 1,200 compounds, about 400 (33%) were called active. How the calls were made is not given here. These entries were drawn from the full list. Measured potencies and affinities stand elsewhere.
# Test: mammalian cell cytotoxicity, dose response, cytotoxicity control (AID 434958);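 further: cells exposed to compound for 72 hours before readout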
# Conditions: cytotoxicity counter-screen; series mostly up to 40 µM
row,Structure (SMILES),outcome
1,COc1ccccc1NC(=O)COc1ccc(CO)cc1Cl,inactive
2,COc1ccc(NC(=O)COC(=O)Cc2ccc(-c3ccccc3)cc2)c(OC)c1,inactive
3,COc1cccc(C(=O)C2CCCN(Cc3ccccn3)C2)c1 (stereo not drawn),inactive
4,COc1ccc(-c2cc3cc(OC)c(OC)cc3c(C)n2)cc1,inactive
5,COc1ccc(OC)c2nc(-c3ccc4c(c3)OCO4)ccc12,inactive
6,CC(=O)c1c(OC(=O)c2cccc(Cl)c2)c2ccccc2n1C,inactive
7,CCOC(=O)c1ccc(N2CN(C3CCCCC3)CNC2=S)cc1,inactive
8,N=C1C(c2nc3ccccc3[nH]2)=C(O)CN1c1ccc(F)cc1,inactive
9,Cn1c2ccccc2c(=O)c2cc(C#CC3(O)CCCCC3)ccc21,inactive
10,O=C(O)C1CC(=O)N(c2ccc(OCc3ccccc3Cl)cc2)C1 (stereo not drawn),inactive
11,CSc1ccccc1C(=O)Nc1cccc([N+](=O)[O-])c1C,inactive
12,Cc1nn(-c2ccccc2)c(N2CCCC2)c1/C=C1\N=C(c2ccc(F)cc2)OC1=O,inactive
13,Cc1cc(C)nc(SCC(=O)Nc2ccccc2[N+](=O)[O-])n1,inactive
14,Cc1sc2nc(C(C)(C)C)oc(=O)c2c1C,inactive
15,CC/C(=N\NC(=O)c1ccc(-c2ccccc2)cc1)C12CC3CC(CC(C3)C1)C2,inactive
16,CCCCOc1ccc(C(=O)Oc2cccnc2)cc1,inactive
17,CN(C)S(=O)(=O)c1ccc(C(=O)OCC2CC2(Cl)Cl)cc1 (stereo not drawn),inactive

row,Structure (SMILES),outcome
1,N/C(=N\c1nc2ccccc2o1)NC(=O)c1ccccc1Br,inactive
2,CCOC(=O)N1CCN(C(=O)CSc2nnc(COc3ccccc3)o2)CC1,inactive
3,O=C1C(Cl)=C(N2CCCCC2)C(=O)N1c1ccccc1,inactive
4,CCNC(=S)N/N=C1\C(=O)c2cccc3cccc1c23,inactive
5,O=C(CSc1ncnc2c1cnn2-c1ccccc1)Nc1ccc2c(c1)OCO2,inactive
6,Fc1ccc(-c2csc(NC(=S)Nc3ccccc3)n2)cc1,inactive
7,O=C(CCC(=O)Nc1ccccc1)NNC(=O)c1ccco1,inactive
8,Cc1ccccc1OCC(=O)Nc1ccccc1N1CCOCC1,inactive
9,Cc1ccc(C)c(NC(=O)c2cc(-c3cccnc3)nc3ccccc23)c1,inactive
10,COc1cccc(NC(=O)C2CC2)c1,inactive
11,c1ccc(Nc2ncnc3c2oc2ccccc23)cc1,inactive
12,C=CCNC(=S)NC(=O)c1csc([N+](=O)[O-])c1,inactive
13,COC(=O)c1ccc(/C=N\NC(=O)c2ccc(C)cc2Cl)cc1,inactive
14,CC1CCN(CCOc2ccc(OCc3ccccc3)cc2)CC1,inactive
15,Cc1ccc(S(=O)(=O)NCCCCCC(=O)Nc2ccccn2)cc1,inactive
16,Cn1c(O)c(/C=C2/C=CC=N2)c(=O)[nH]c1=O,inactive
